Experimental data taken from ChEMBL document CHEMBL1961873, “Compounds: GSK PKIS; Assays: Nanosyn kinase panel” (2012).
Values joined by “and” are separate entries in the source; they are usually repeats but may differ in a detail not shown here. Equal values may be shown once.

Key:
[1] = target: MAP/microtubule affinity-regulating kinase 3 (Homo sapiens) (UniProt P27448); settings: at 1 µM;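 also: reported values are averaged percent inhibition of MARK3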
[2] = target: T1, MAP/microtubule affinity-regulating kinase 4 (Homo sapiens) (UniProt Q96L34); settings: at 0.1 µM
T1 sequence (whole entry): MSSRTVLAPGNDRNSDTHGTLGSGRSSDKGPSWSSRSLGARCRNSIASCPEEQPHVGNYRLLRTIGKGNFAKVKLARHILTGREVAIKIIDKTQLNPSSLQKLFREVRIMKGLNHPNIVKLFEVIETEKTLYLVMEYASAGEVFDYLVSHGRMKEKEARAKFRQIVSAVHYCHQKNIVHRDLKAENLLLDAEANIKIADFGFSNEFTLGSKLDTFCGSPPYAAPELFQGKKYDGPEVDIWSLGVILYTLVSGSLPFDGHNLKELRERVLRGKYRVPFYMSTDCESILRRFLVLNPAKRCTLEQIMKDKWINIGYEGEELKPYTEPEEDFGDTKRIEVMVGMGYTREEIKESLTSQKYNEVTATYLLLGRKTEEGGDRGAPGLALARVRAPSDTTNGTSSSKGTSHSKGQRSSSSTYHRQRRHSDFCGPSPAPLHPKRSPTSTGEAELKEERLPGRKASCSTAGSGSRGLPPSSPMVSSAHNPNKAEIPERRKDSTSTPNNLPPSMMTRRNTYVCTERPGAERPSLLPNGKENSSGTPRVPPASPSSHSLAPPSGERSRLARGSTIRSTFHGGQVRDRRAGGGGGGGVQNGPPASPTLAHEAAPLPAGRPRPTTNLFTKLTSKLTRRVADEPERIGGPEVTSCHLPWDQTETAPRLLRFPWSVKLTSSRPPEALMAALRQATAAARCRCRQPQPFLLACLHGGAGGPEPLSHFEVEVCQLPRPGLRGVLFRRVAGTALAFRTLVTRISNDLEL

[3] = target: T1, MAP/microtubule affinity-regulating kinase 4 (Homo sapiens); settings: at 1 µM
[4] = target: Maternal embryonic leucine zipper kinase (Homo sapiens) (UniProt Q14680); settings: at 0.1 µM
[5] = target: Maternal embryonic leucine zipper kinase (Homo sapiens) (UniProt Q14680); settings: at 1 µM
[6] = target: MAP kinase-interacting serine/threonine-protein kinase 1 (Homo sapiens) (UniProt Q9BUB5); settings: at 0.1 µM
[7] = target: MAP kinase-interacting serine/threonine-protein kinase 1 (Homo sapiens) (UniProt Q9BUB5); settings: at 1 µM
[8] = target: MAP kinase-interacting serine/threonine-protein kinase 2 (Homo sapiens) (UniProt Q9HBH9); settings: at 0.1 µM
[9] = target: MAP kinase-interacting serine/threonine-protein kinase 2 (Homo sapiens) (UniProt Q9HBH9); settings: at 1 µM
[10] = target: Serine/threonine-protein kinase MARK2 (Homo sapiens) (UniProt Q7KZI7); settings: at 0.1 µM;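 also: mean percent inhibition of PAR-1Balpha kinase activity, reported from the GSK PKIS screen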
Chain of Serine/threonine-protein kinase MARK2 (Homo sapiens) (Q7KZI7 whole entry): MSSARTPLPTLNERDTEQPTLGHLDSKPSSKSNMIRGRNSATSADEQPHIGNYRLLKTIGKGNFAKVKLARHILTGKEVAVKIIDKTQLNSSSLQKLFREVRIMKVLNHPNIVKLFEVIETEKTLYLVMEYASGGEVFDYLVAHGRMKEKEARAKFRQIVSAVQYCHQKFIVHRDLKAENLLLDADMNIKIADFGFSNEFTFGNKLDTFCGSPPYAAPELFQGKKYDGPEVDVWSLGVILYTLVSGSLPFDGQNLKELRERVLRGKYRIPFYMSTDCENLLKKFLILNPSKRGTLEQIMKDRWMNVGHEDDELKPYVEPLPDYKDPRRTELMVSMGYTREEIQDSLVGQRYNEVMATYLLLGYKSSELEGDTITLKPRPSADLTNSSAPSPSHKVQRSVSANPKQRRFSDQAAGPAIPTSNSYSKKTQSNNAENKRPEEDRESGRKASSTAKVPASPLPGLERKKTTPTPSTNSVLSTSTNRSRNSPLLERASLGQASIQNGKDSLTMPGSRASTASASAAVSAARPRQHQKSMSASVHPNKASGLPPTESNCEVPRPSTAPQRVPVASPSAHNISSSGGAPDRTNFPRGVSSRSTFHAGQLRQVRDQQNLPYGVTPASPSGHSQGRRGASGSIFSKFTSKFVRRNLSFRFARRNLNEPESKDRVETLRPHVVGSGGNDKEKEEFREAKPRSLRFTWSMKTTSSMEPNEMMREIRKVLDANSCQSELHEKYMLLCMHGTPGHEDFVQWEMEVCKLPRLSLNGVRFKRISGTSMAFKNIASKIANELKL

Chain of MAP kinase-interacting serine/threonine-protein kinase 2 (Homo sapiens) (Q9HBH9 whole entry, looked up): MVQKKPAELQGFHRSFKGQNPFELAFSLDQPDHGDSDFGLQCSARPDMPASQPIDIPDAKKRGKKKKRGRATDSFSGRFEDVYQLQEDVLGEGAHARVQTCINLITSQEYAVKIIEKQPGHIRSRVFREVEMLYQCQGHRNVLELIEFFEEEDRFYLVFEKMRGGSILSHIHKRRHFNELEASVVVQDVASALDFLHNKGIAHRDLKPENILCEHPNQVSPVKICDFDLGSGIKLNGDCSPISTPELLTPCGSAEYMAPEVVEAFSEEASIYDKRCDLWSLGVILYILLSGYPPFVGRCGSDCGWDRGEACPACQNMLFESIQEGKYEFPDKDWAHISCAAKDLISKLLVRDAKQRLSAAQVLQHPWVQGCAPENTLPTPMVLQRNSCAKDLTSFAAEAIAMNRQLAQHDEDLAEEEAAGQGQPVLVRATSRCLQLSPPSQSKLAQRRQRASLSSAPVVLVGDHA
Chain of Maternal embryonic leucine zipper kinase (Homo sapiens) (Q14680 whole entry, looked up): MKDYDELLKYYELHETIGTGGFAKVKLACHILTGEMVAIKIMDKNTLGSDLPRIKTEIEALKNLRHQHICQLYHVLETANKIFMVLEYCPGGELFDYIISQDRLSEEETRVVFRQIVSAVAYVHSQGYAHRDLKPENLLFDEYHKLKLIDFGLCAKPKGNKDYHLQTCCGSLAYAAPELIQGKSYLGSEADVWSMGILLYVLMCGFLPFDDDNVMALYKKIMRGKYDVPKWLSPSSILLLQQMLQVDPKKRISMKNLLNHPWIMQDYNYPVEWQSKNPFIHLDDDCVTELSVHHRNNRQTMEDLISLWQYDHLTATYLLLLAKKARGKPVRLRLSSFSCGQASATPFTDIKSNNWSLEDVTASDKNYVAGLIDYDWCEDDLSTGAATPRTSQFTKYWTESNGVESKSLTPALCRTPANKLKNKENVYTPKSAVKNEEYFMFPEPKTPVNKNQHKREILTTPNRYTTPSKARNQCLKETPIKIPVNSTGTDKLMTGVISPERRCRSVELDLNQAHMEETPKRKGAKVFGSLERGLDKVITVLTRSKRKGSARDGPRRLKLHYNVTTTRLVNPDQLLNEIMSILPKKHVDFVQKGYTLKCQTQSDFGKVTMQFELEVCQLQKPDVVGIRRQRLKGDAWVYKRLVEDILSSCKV
Chain of MAP kinase-interacting serine/threonine-protein kinase 1 (Homo sapiens) (Q9BUB5 whole entry, looked up): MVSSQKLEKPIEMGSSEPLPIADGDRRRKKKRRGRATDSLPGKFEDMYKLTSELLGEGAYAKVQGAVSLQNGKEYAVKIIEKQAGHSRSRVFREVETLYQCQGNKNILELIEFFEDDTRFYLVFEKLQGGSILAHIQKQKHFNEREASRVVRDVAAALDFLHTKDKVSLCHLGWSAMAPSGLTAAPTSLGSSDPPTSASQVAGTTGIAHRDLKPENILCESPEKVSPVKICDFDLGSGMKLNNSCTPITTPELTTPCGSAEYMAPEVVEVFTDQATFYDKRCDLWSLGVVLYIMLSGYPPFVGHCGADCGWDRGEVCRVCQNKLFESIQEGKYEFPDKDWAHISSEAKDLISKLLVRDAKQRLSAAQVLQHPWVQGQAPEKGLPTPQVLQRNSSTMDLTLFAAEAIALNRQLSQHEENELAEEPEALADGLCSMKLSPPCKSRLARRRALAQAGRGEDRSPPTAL
Chain of MAP/microtubule affinity-regulating kinase 3 (Homo sapiens) (P27448 whole entry, looked up): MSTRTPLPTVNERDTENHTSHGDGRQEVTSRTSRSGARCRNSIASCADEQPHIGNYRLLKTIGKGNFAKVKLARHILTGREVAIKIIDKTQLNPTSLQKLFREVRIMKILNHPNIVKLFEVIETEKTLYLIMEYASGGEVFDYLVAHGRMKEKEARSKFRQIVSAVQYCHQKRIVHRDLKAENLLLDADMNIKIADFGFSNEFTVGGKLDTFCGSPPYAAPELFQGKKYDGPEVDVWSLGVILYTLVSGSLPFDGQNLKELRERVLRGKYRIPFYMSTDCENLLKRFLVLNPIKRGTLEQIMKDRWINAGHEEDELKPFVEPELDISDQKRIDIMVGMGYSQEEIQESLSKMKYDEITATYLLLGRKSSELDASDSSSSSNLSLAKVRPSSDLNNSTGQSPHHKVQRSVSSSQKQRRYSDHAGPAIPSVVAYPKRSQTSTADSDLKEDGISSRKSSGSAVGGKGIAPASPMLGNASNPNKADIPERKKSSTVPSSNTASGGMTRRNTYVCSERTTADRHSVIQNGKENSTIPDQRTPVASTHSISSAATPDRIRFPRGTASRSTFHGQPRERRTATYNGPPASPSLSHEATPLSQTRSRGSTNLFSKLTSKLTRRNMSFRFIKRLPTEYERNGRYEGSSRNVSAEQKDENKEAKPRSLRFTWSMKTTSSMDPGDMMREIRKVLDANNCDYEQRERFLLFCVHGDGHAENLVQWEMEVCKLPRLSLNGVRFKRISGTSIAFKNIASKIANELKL

Compound | inhibition [1] | inhibition [2] | inhibition [3] | inhibition [4] | inhibition [5] | inhibition [6] | inhibition [7] | inhibition [8] | inhibition [9] | inhibition [10]
CS(=O)(=O)CCNCc1ccoc1-c1ccc2ncnc(Nc3ccc(OCc4ccccc4)cc3)c2c1 | -1.52% | -0.56% | -0.4% | -0.71% | -0.61% | 2% | 4.19% | 0.34% | 5.82% | -1.43%
CCn1c(-c2nonc2N)nc2cncc(C(=O)NCCNC)c21 | 16.6% | 2.2% | 7.71% | 15.2% | 61.2% | 2.94% | 6.9% | 0.78% | 13.4% | -0.85%
Fc1ccc(Nc2nccc(-c3c(-c4ccc(C(F)(F)F)cc4)nn4ncccc34)n2)cc1F | 3.91% | 1.29% | 2.56% | 1.38% | 3.78% | 2.72% | 2.85% | 0.89% | 2.32% | -0.1%
CN1CCN(Cc2ccc(-c3cc4ncnc(Nc5ccc(OCc6cccc(F)c6)c(Cl)c5)c4s3)o2)CC1 | 2.84% and 0.44% | 1.62% and 1.87% | 3.52% and 3.32% | 4.83% and 3.2% | 6.62% and 9.42% | 3.21% and 7.2% | 18.6% and 22% | -0.2% and 3.49% | 9.13% and 14.2% | 0.8% and 0.26%
N#Cc1cccc(Nc2ncc(-c3ccccc3)o2)c1 | 7.34% | -0.09% | 1.81% | -0.12% | 2.2% | 2.67% | 10.1% | 2.19% | 8.7% | -0.17%
Nc1nccc(-c2c(-c3ccc(F)cc3)ncn2C2CCNCC2)n1 | 0.65% and -2.22% | -0.05% and 0.87% | 0.67% and 0.98% | -3.33% and -1.76% | 4.7% and 0.94% | -0.09% and 1.2% | 12.4% and 3.16% | 0.4% and 0.49% | 4.75% and 1.44% | 0.15% and 0.08%
Cc1cc(O)cc(C)c1/C=C/c1cncc(C(=O)OC(C)(C)C)c1 | 1.89% | 0.38% | 0.19% | 3.07% | 5.89% | 4.59% | 16.7% | 1.84% | 9.67% | 0.13%
CCOc1ccc2c(-c3ccnc(Nc4cc(OC)cc(C(F)(F)F)c4)n3)cnn2n1 | -0.83% | -0.72% | 2.36% | 3.83% | 10.3% | 4.65% | 8.47% | 2.3% | 4.37% | 0.85%
CNC(=O)c1cncc(/C=C/c2ccccc2C)c1 | 6.03% | 1.26% | 3.49% | 1.3% | 4.29% | 4.95% | 29.4% | 2.12% | 14.9% | 1.19%
O=C1Nc2ccccc2/C1=C1\CCc2cc(O)ccc21 | 40.1% | 7.29% | 33.1% | 11.1% | 56.8% | 3.12% | 7.84% | 2.73% | 15.9% | 5.04%
CC1=C(C(=O)Nc2ccc3[nH]ncc3c2)C(c2ccc(F)cc2)N=C(c2ccc(C(F)(F)F)nc2)N1 (stereo not given) | 1.71% | 0.35% | 2.44% | 2.15% | 5.11% | 2.55% | 4.82% | 0.9% | 3.32% | -1.01%
CN1CCC(C(=O)Nc2n[nH]c3nc(-c4ccc(O)cc4)c(Br)cc23)CC1 | 2.99% and 3.23% | 2.14% and -0.03% | 4.18% and 0.65% | 3.6% and 2.34% | 11.7% and 8.84% | 55.1% and 58% | 77.6% and 84.9% | 6.5% and 5.49% | 36.9% and 34.7% | 1.43% and -2.51%
N#Cc1ccc2c(-c3ccnc(NC4CC4)n3)c(-c3ccc(F)cc3)nn2c1 | 0.43% | 0.81% | 0.11% | -0.07% | -2.83% | 1.98% | 0.7% | -0.74% | 1.03% | -0.15%
Cc1ccc(-c2cc3c(NC(=O)C4CC4)ncnc3o2)cc1 | 7.2% | 1.77% | 3.33% | 2.47% | 4.56% | 1.56% | 6.36% | 1.94% | 5.77% | 1.3%
CS(=O)(=O)CCNCc1ccc(-c2ccc3ncnc(Nc4ccc(OCc5cccc(C(F)(F)F)c5)cc4)c3c2)o1 | 3.96% | 1.47% | 2.54% | 3.5% | 11.4% | 2.34% | 6.48% | 0.53% | 5.47% | 0.72%
COc1ccc(Nc2ncc(-c3ccccc3)o2)cc1OC | 26.7% | 2.3% | 19.4% | 0.74% | 8.76% | 2.58% | 28.8% | 4.65% | 26.1% | 1.48%
COc1cc(N2CCN(C(C)C)CC2)ccc1Nc1nc(Nc2cccc3ncccc23)c2cc[nH]c2n1 | 3.2% | 0.47% | 1.44% | -0.58% | 3.21% | 0.05% | 2.31% | -0.09% | 1.91% | -0.66%
NC(=O)c1ccc2c(-c3ccnc(NCCCO)n3)c(-c3ccc(F)cc3)nn2c1 | 21.9% | 1.93% | 2.67% | 6.11% | 6.85% | 4.56% | 13.4% | 3.16% | 7.35% | 1.93%
CN(c1ccc(NC(=O)NCCN2CCOCC2)cc1)c1ccnc(Nc2ccc(CS(C)(=O)=O)cc2)n1 | 9.85% | 1.24% | 5.47% | 2.36% | 7.07% | 2.87% | 8.84% | 2.32% | 9.63% | 0.88%
